A short description of the assay: compound effects on multiple myeloma cell viability – MM1S, calcein-AM fluorescence, 48 h, basal, profiling panel (AID 1165). Further: test concentration not given here. Conditions: higher = more signal.
Consider `C=CC[C@@]12N=C(c3ccc(OCCCO)cc3)O[C@@H]1c1ccccc1N(CCS(=O)(=O)c1ccccc1)C2=O`, for which the z-score is -1.41. Then `CN(C)CCCNC(=O)[C@@]1(C)c2ccccc2C(=O)N(Cc2cc(C(F)(F)F)cc(C(F)(F)F)c2)[C@H]1c1ccc(CO)cc1`, with -0.309; and `CC(C)NC(=O)[C@@]1(C)c2ccccc2C(=O)N(C(C)C)[C@H]1c1ccc(CO)cc1`, with 0.608; and `O=C(N1CCCCC1)[C@@]1(Cc2ccccc2)COC(c2ccc(OCCCO)cc2)=N1`, with -3.14. In the case of `O=C1C[C@@](C(=O)NCC(F)(F)F)(c2ccc([N+](=O)[O-])cc2)[C@@H](c2ccc(CO)cc2)N1C1CCCCC1`, the z-score is -1.34. Then `O=C1c2ccccc2[C@](Cc2ccccc2I)(C(=O)NCc2ccccc2)[C@H](c2ccc(CO)cc2)N1C1CCCCC1`, with -2.3. As for `C=CC[C@@]1(C(=O)N2CCCCC2)N=C(c2ccc(OCCCO)cc2)O[C@@H]1c1ccccc1`, the z-score was -1.3. Take `C=CCOC(=O)[C@@H]1[C@H]2C(=O)O[C@H](c3ccccc3)[C@H](c3ccccc3)N2[C@H](c2ccc(OCCOC(=O)[C@H]3C[C@H]4C(=O)N[C@@H](CCCC[N+](C)(C)C)C(=O)N4[C@H]3c3ccc(O)cc3)cc2)[C@@]12C(=O)Nc1ccc(I)cc12`: the z-score is -0.477. Then `C[C@H]1ON(c2ccc(C(=O)OC(C)(C)C)cc2)[C@@H](c2ccc(O)cc2)[C@@H]1C(=O)N1C(=O)OC[C@@H]1c1ccccc1`, with -2.72; and `Cc1c(NC(=O)/C(C#N)=C/C=C/c2ccccc2[N+](=O)[O-])c(=O)n(-c2ccccc2)n1C`, with -3.09.

The values above are taken from PubChem BioAssay.
